DT40 TDP1 CPT = DT40-hTDP1 cell growth loss with CPT; chicken DT40 Tdp1-/-;hTDP1 cells + 20 nM CPT, ATP luminescence, 48 h; Potency, µM (doses to about 46.2 µM), hits mostly inhibitors; 420,000 compounds, 12% hits; note: nearly all actives have a fitted effect of over 55% in size
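Chicken DT40 Tdp1-/- cells stably complemented with human TDP1 were seeded at 400 cells/well in medium containing 20 nM camptothecin, exposed to pin-transferred compounds, and grown at 37 °C for at least 48 hr. Viability was read as ATP luminescence.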
DT40 TDP1 no CPT = qHTS for Inhibitors of human tyrosyl-DNA phosphodiesterase 1 (TDP1): qHTS in cells in absence of CPT | DT40 Tdp1-/- hTDP1 cells, no CPT, ATP luminescence, 48 h | Potency, µM (series often up to 46.2 µM), hits mostly inhibitors | 420,000 compounds, 15% hits | AID 686978, 2013; note: nearly all actives have a fitted effect of over 55% in size
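DT40 Tdp1-/-;hTDP1 cells, no CPT (DMSO vehicle only), 400 cells/well; compounds pin-transferred; ≥48 hr, 37 °C; CellTiter-Glo 30 min RT dark, luminescence read.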
IL1B secr inh = inhibitors of inflammasome signaling (IL-1 beta secretion). 360,000 compounds, 4.7% hits. AID 743279. activity change, % at 57.5 µM. THP-1 LPS/ATP IL-1B secretion, AlphaLISA, 16 h; hits give low values; in the data active = activity change below about -50%; inconclusive = mostly about -30% to -49%
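THP-1 cells pretreated 1 hr with compounds (up to 57.5 uM final), then stimulated with LPS (250 ng/mL final) plus ATP (1.25 mM final); secreted IL-1B measured by AlphaLISA after 16 hr, decreased signal indicating inhibition.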
RORg inh = ROR gamma (mouse) transcription inhibition; Drosophila S2 Gal4-RORgamma UAS-luciferase reporter, 20 h; P51450; Potency, µM (series often up to 53.6 µM), usual class: inhibitors; 310,000 compounds, 5.4% hits; note: nearly all actives have a fitted effect of over 60% in size
Target sequence (P51450 whole entry, looked up, the tested form may be a part): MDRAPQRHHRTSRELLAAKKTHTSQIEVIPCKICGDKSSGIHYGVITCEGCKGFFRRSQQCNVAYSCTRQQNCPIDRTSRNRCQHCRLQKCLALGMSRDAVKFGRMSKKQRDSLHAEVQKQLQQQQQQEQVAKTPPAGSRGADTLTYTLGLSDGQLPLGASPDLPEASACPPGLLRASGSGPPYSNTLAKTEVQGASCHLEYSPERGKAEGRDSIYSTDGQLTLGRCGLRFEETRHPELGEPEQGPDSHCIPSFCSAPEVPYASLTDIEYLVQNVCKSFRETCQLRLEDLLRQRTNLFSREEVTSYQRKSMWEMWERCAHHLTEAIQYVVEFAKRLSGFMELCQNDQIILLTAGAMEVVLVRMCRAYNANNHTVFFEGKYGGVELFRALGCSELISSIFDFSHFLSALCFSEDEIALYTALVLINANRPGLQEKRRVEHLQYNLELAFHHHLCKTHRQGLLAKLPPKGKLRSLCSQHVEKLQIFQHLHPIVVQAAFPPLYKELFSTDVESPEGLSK
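Stably transfected Drosophila Schneider cells are the test system, with ROR gamma fused to Gal4 and luciferase under UAS control; luminescence is read after 20 hr of 700 uM copper sulfate induction at ambient temperature.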
LDHA inh = inhibitors of human lactate dehydrogenase A. purified LDHA, NADH/diaphorase-resazurin fluorescence; hits give low values. activity change, % (values are at about 110 or 230 µM). 480,000 compounds, 0.15% hits. P00338; in the data active = activity change below about -30%; inconclusive = mostly about -25% to -30%
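Resorufin fluorescence (ex540/em590), read at 0 and 20 min after diaphorase/resazurin addition, reports the NADH left after a 5 min room-temperature reaction of 2 nM human LDH5 with 0.06 mM NADH and 0.2 mM pyruvate.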
VP16 counter = inhibits Gal4-VP16 luciferase reporter, ROR gamma counter-screen; Drosophila S2 Gal4-VP16 UAS-luciferase, luminescence, 20 h; Potency, µM (top dose mostly 53.6 µM), usual class: inhibitors; 310,000 compounds, 3.5% hits; AID 2546;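 note: Gal4-VP16 expression switched on by copper sulfate through the metallothionein promoter; nearly all actives have a fitted effect of over 50% in size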
Numbers stand for hits; i = inactive; ? = inconclusive; nt = no result given. Sampled rows, rich in hits. Any-hit rate of the full collection: about 18%. Unless noted, calls come from the whole dose curve; as a rule, active = well fitted curve in the direction sought with a large enough effect; inconclusive = small, poorly fitted or top-dose-only effect, or another doubt; inactive = no such curve, though single readings can be large; an effect the other way counts as inactive or inconclusive.

SMILES	DT40 TDP1 CPT	DT40 TDP1 no CPT	IL1B secr inh	RORg inh	LDHA inh	VP16 counter
CN1CCN(c2ccnc(-c3ccc(N(C)C)cc3)n2)CC1	23µM	23µM	nt	i	nt	i
CCCCOC(=S)NC(=O)c1sc2ccccc2c1Cl	i	i	i	5.62µM	i	?
Cc1nn(-c2nc3c(c(=O)n(Cc4c(F)cccc4Cl)c(=O)n3C)n2C)c(C)c1C	nt	nt	nt	nt	i	nt
O=C(NN=C1CCCCCC1)c1cc(-c2cccs2)nc2ccccc12	nt	nt	nt	nt	i	nt
CCN(CC)c1ccc(NC(=O)c2cnn(-c3ccccc3)c2-n2cccc2)c(C)c1	15µM	10µM	nt	nt	i	nt
COc1ccc(CNC(=O)c2ccc3nc(CCc4ccccc4)oc3c2)cc1	?	i	nt	nt	i	nt
O=C(c1cc(=O)c2ccccc2o1)N1CCN(c2cccc(Cl)c2)CC1	?	?	i	i	i	i
CCCC1=NN(C(=O)Cc2ccc(OC)c(OC)c2)C(O)(C(F)(F)F)C1 (stereo unspecified)	i	i	i	?	i	i
CCCCn1c(=NC(=O)c2ccco2)c(C(=O)OCC)cc2c(=O)n3ccccc3nc21	?	23µM	i	i	i	i
O=C(NCC(c1cccnc1)N1CCN(Cc2ccccc2)CC1)C(=O)Nc1ccc(F)cc1 (stereo unspecified)	18.4µM	23.1µM	nt	nt	i	nt
O=C(c1ccccc1)c1ccc2nc(N3CCN(C(=O)c4ccco4)CC3)c3nncn3c2c1	23.1µM	13µM	i	i	i	i
CN(C)C(=O)Nc1ccccc1CC[N+](=O)[O-]	i	i	-65	i	i	i
Cc1ccc2c(c1)C(=O)C(=O)N2Cc1ccc(OC(C)C)cc1	0.0073µM	0.058µM	nt	nt	i	nt
C[C@]12c3[nH]c4cc(-c5ccco5)ccc4c3CCN1C(=O)[C@@H](CC(=O)NCC13CC4CC(CC(C4)C1)C3)C[C@@H]2C(=O)N1CCOCC1	?	?	i	nt	i	nt
O=C(N/N=C/c1cc([N+](=O)[O-])ccc1O)c1cccc2cc[nH]c12	6.51µM	4.11µM	i	1.41µM	i	3.55µM
CCOc1cc(Cl)c(S(=O)(=O)NCc2ccccn2)cc1Cl	i	?	i	13µM	i	20µM
CCC1CCc2c(sc(NC(=O)CC(C)(C)C)c2C#N)C1 (stereo unspecified)	nt	nt	nt	nt	i	nt
CCN1CCN(c2cc(C)c3cc(NC(=O)c4cc(OC)c(OC)c(OC)c4)ccc3n2)CC1	?	?	nt	nt	i	nt
Clc1ccc(-c2nnc3n2CCCCC3)cc1	i	i	i	i	i	i
C/C(=N/NC(=S)Nc1ccc(SC(F)F)cc1)c1cccc(C(F)(F)F)c1	nt	nt	nt	nt	i	nt
O=C(/C=C1\NC2(CCCC2)Cc2ccccc21)C(=O)N/N=C/c1ccccc1O	3.7µM	2.1µM	i	i	i	i
O=C(Cn1cc(C(F)(F)F)cc(Cl)c1=O)Nc1cc(Cl)ccc1F	nt	nt	nt	nt	i	nt
COc1ccccc1-c1cnnc(N/N=C/c2ccc(-c3cccc(Br)c3)o2)n1	15µM	23µM	i	1µM	i	2µM
CCOC(=O)c1ccn(-c2nc(-c3cccc(OC)c3)cc(C(F)(F)F)n2)n1	15µM	21µM	nt	nt	i	nt
CCOc1cc(C#N)c(NC(=O)c2ccc(C(C)(C)C)cc2)cc1OCC	nt	nt	nt	nt	i	nt
SMILES	DT40 TDP1 CPT	DT40 TDP1 no CPT	IL1B secr inh	RORg inh	LDHA inh	VP16 counter
O=C1c2ccccc2C(=O)c2c1ncn2-c1ccccc1	5.8µM	5.2µM	i	11µM	i	?
COC(=O)CC/C(O)=C1\C(=O)CC(C)(C)CC1=Nc1ccccc1OC	23.1µM	?	i	i	i	i
COc1ccc(OC)c(NC(=O)CSc2nc3nc(C)c(Cc4ccccc4)c(C)n3n2)c1	nt	nt	nt	nt	i	nt
CCN(CC(=O)NCc1ccc(F)cc1)C(=O)c1ccc(Cl)cc1	i	i	i	i	i	i
Cc1ccc2nc(/C(C#N)=C\c3cc(O)ccc3[N+](=O)[O-])[nH]c2c1	i	i	i	i	i	i
CCCCOc1ccc(C(=O)N(Cc2ccco2)C2CCS(=O)(=O)C2)cc1 (stereo unspecified)	?	i	i	i	i	i
NC(Cc1ccc(O)c(O)c1)C(=O)O (stereo unspecified)	3.7µM	2.9µM	nt	i	nt	i
O=C(NC1CCCCC1)N1CCN(c2nc(-c3ccccc3)cs2)CC1	?	26µM	-64	11µM	i	?
S=c1[nH]ccn1-c1c(Cl)cccc1Cl	i	i	i	i	i	i
CC(C)(C(=O)Nc1cccc(OCCS(C)(=O)=O)c1)c1ccccc1	nt	nt	nt	nt	i	nt
O=C(Nc1ccncc1)c1ccc(Cl)c(Cl)c1	i	12µM	?	?	i	i
COc1ccc(-n2c(=O)c3c4c(sc3n(Cc3ccccc3)c2=O)CCC4)c(OC)c1	?	23µM	nt	nt	i	nt
CCCCOCCCNC(=O)C[C@@H]1C[C@@]2(C(=O)OC)CCCCC=C2N(Cc2ccco2)C1=O	?	16.4µM	i	nt	i	nt
O=C1C=C(c2cccc(CO)c2)C[C@@H](c2ccc(F)cc2)C1	i	i	i	nt	i	nt
Cc1cc(C)nc(OC(C(=O)O)C(OCc2ccccc2)(c2ccccc2)c2ccccc2)n1 (stereo unspecified)	i	i	i	i	i	i
O=C(Nc1ccc(N2CCCCCC2)cc1)c1ccccc1SC1CCS(=O)(=O)C1 (stereo unspecified)	nt	nt	nt	nt	i	nt
Cn1c(=O)c2nc(SCC(=O)NCc3ccc(F)cc3)n(C)c2n(C)c1=O	nt	nt	nt	nt	i	nt
Clc1ccc(SCc2cc(N3CCOCC3)nc(-c3ccccn3)n2)cc1	5.8µM	3.3µM	i	0.56µM	i	4.5µM
COc1cc(NC(=O)CSc2nc3nc(C)c(Cc4ccccc4)c(C)n3n2)cc(OC)c1OC	20.6µM	20.6µM	nt	nt	i	nt
CN(CC(=O)Nc1ccccc1Br)C(=O)c1ccccc1OCc1ccc(F)cc1	?	?	i	nt	i	nt
Cc1cc2c(cc1S(=O)(=O)Nc1ccc(C(C)C)cc1)OCCN2C	?	16.4µM	nt	nt	i	nt
N#C/C(=C\c1ccc(O)cc1)C(=O)NCc1ccccc1	?	i	-63.2	i	i	i
CCC(C)NC(=O)Cc1csc(NC(=O)Nc2ccccc2)n1 (stereo unspecified)	nt	nt	nt	nt	i	nt
COc1ccc(N=C2SC(CC(=O)Nc3ccccc3)C(=O)N2CCN2CCOCC2)cc1 (stereo unspecified)	i	i	i	i	i	i
COc1ccc(OC)c(NC(=O)COC(=O)c2sccc2C)c1	nt	nt	nt	nt	i	nt
SMILES	DT40 TDP1 CPT	DT40 TDP1 no CPT	IL1B secr inh	RORg inh	LDHA inh	VP16 counter
NS(=O)(=O)c1cc(C(=O)Nc2ccc3c(c2)CCC3)ccc1Cl	i	?	-68	i	i	?
CCN(CC)C(=O)c1cc(-c2ccc(Br)cc2)nc2ccccc12	nt	nt	nt	nt	i	nt
CC(C)(C)NNC(=S)Nc1cccc(C(F)(F)F)c1	3.3µM	1.2µM	?	1µM	i	3.2µM
Cc1ccccc1OCC(O)Cn1c(N2CCCCC2)nc2c1c(=O)[nH]c(=O)n2C (stereo unspecified)	?	8.2µM	i	i	i	i
Cn1ccc2c(-c3ccc(CO)cc3)cc3c(c21)C1CCC3O1 (stereo unspecified)	i	?	i	nt	i	nt
COc1ccccc1C(=O)NCC(=O)N(C)Cc1nc2ccccc2c(=O)[nH]1	i	i	i	nt	i	nt
CN(C)S(=O)(=O)c1ccc(N2CCCCC2)c(C(=O)N2CCCc3ccccc32)c1	nt	nt	nt	nt	i	nt
